Assay results published in PubChem BioAssay.
A number with no mark means an inactive call. Calls of active or inactive are those of the source. Rule as the data show it: active = fold change permeability below about 0.7 or above about 1.3; inactive = in between.

assay: compounds altering in vitro BBB leakiness – cell-based, FITC-avidin fluorescence, HTS, primary screen (AID 1963498); conditions: brain endothelial barrier, actives lie on both sides; also: test concentration not given here

Q: Which fold change permeability does the source give for CC(C[N+](C)(C)C)OC(N)=O (stereo not given) here?
A: 1

Q: For CCCCC1C(=O)N(c2ccccc2)N(c2ccccc2)C1=O, which fold change permeability is on record?
A: 0.9

Q: For CC(=O)OC(C)C[N+](C)(C)C (stereo not given), which fold change permeability is on record?
A: 1

Q: Which fold change permeability does the source give for COc1ccc(/C=C/C(=O)Nc2ccc(C(F)(F)F)cc2)cc1OC here?
A: 1.6 (active)

Q: Which fold change permeability does the source give for c1ccc2c(c1)CCC[C@H]2Nc1nc2ccccc2[nH]1 here?
A: 1.3 (active)

Q: Which fold change permeability does the source give for O=C(c1ccc(F)cc1)C1CCN(CCn2c(=O)[nH]c3ccccc3c2=O)CC1 here?
A: 1.2

Q: Which fold change permeability does the source give for CCOC(=O)c1c(CSc2ccccc2)n(C)c2cc(Br)c(O)c(CN(C)C)c12 here?
A: 1.4 (active)

Q: With CC(C)Cc1ccc(C(C)C(=O)O)cc1 (stereo not given) as the molecule, how does the fold change permeability read?
A: 2 (active)

Q: Which fold change permeability does the source give for CC(/C=C1\SC(=S)N(CC(=O)O)C1=O)=C\c1ccccc1 here?
A: 1

Q: With Nc1ncnc2c1c(-c1cccc(OCc3ccccc3)c1)cn2C1CC(CN2CCC2)C1 (stereo not given) as the molecule, how does the fold change permeability read?
A: 1.1

Q: Which fold change permeability does the source give for CC(C)(C=O)Cc1cc(C(C)(C)C)c(O)c(C(C)(C)C)c1 here?
A: 1.2

Q: For Cc1cc(C)c(S(=O)(=O)N(CCc2cccc(Br)c2)Cc2ccc(-c3cccc(S(C)(=O)=O)c3)cc2)c(C)c1, which fold change permeability is on record?
A: 1.8 (active)

Q: With O=C(O)C1=CC(=C(c2ccc(O)c(C(=O)O)c2)c2ccc(O)c(C(=O)O)c2)C=CC1=O as the molecule, how does the fold change permeability read?
A: 0.9

Q: For C#CCN(C)CCCOc1ccc(Cl)cc1Cl, which fold change permeability is on record?
A: 1.3 (active)

Q: Which fold change permeability does the source give for CCN(CC)CCNC(=O)c1ccc(N)cc1 here?
A: 0.8

Q: With Cc1cc(N)c2ccccc2[n+]1CCCCCCCCCC[n+]1c(C)cc(N)c2ccccc21 as the molecule, how does the fold change permeability read?
A: 1.6 (active)

Q: For Cn1c(CNc2ccc(C(=N)N)cc2)nc2cc(C(=O)N(CCC(=O)O)c3ccccn3)ccc21, which fold change permeability is on record?
A: 1.1

Q: Which fold change permeability does the source give for CN1CCN(C(c2ccccc2)c2ccc(Cl)cc2)CC1 (stereo not given) here?
A: 1.7 (active)

Q: For NNC(=O)CSc1nc2scc(-c3ccccc3)c2c(=O)n1-c1ccccc1, which fold change permeability is on record?
A: 1.2

Q: For Nc1ncnc2c1ncn2C1CCCC1, which fold change permeability is on record?
A: 0.9

Q: With CC(=O)c1ccc2c(c1)N(CCCN(C)C)c1ccccc1S2 as the molecule, how does the fold change permeability read?
A: 1.6 (active)

Q: For CCC(NC(C)C)C(O)c1ccc(O)c(O)c1 (stereo not given), which fold change permeability is on record?
A: 1.9 (active)

Q: For CCCCCCCCCCCCCCSCC(=O)O, which fold change permeability is on record?
A: 1.6 (active)

Q: Which fold change permeability does the source give for N=C(N)c1ccc(OCCCCCOc2ccc(C(=N)N)cc2)cc1 here?
A: 1.1

Q: With O=C(O)[C@H]1NCCC[C@H]1C(=O)O as the molecule, how does the fold change permeability read?
A: 1

Q: With O=C(O)CCCCN(CCc1ccccc1OCc1ccc(CCc2ccccc2)cc1)Cc1ccc(C(=O)O)cc1 as the molecule, how does the fold change permeability read?
A: 1.2

Q: Which fold change permeability does the source give for Cc1cccc(-c2[nH]c(Cc3cccc(C(N)=O)c3)nc2-c2ccc3nccnc3c2)n1 here?
A: 0.9

Q: With COc1cc(/C=C/C(=O)N2CCN(CC(=O)N3CCCC3)CC2)cc(OC)c1OC as the molecule, how does the fold change permeability read?
A: 1

Q: Which fold change permeability does the source give for O=C(O)CCCCCCCC(=O)O here?
A: 1.2

Q: Which fold change permeability does the source give for N[C@H](CCCP(=O)(O)O)C(=O)O here?
A: 1.3 (active)

Q: For COc1ccc(/C=C/C(=O)Nc2ccccc2C(=O)O)cc1OC, which fold change permeability is on record?
A: 1.4 (active)

Q: With COc1cc2c(cc1OC)C1CC(=O)C(CC(C)C)CN1CC2 (stereo not given) as the molecule, how does the fold change permeability read?
A: 0.7 (active)

Q: For C(=C\c1ccccc1)/CN1CCN(C(c2ccccc2)c2ccccc2)CC1, which fold change permeability is on record?
A: 1.2

Q: Which fold change permeability does the source give for NCCc1cnc[nH]1 here?
A: 1.3 (active)

Q: Which fold change permeability does the source give for CC(C)(C)c1ccc(/C=C/C(=O)Nc2ccc3c(c2)OCCO3)cc1 here?
A: 2 (active)

Q: With CN1CCc2cc(Cl)c(O)cc2[C@@H](c2ccccc2)C1 as the molecule, how does the fold change permeability read?
A: 0.9

Q: For N=c1ccn2c(n1)O[C@H]1[C@H](O)[C@@H](CO)O[C@H]12, which fold change permeability is on record?
A: 1.1

Q: For O=C(O)CCCCC1CCSS1 (stereo not given), which fold change permeability is on record?
A: 0.7 (active)

Q: Which fold change permeability does the source give for CCN(CC)CCOC(=O)c1ccc(N)cc1 here?
A: 0.8

Q: Which fold change permeability does the source give for O=C(c1ccc2c(c1)OCCO2)N1CCCCC1 here?
A: 1.2
